proKLK7 act – activators of human kallikrein-7 zymogen. purified proKLK7, EDANS-DABCYL substrate fluorescence; 100% is mature enzyme control, 0% vehicle. activation, % at 7 µM. P49862. 0.9% of 370,000 active;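 active = activation above the mean of all tested compounds plus 3 SD, computed per campaign excluding outliers beyond control limits, cut at about 13% in these data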
Target sequence (P49862 whole entry, looked up): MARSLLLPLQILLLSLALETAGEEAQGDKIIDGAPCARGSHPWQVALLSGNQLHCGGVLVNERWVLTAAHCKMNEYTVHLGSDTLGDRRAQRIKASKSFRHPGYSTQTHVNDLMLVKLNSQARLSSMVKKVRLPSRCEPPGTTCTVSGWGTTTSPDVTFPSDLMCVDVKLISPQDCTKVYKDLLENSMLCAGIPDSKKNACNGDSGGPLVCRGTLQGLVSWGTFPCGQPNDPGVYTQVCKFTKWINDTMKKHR
SMARCA2 activ – increases SMARCA2 function in MMTV reporter cells; MG213 cells, MMTV-luciferase reporter, dexamethasone, overnight; activation, % at 9.1 µM; 1% of 370,000 active; in the data active = activation above about 7.8%;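 also: 0% = vehicle wells and 100% = reference activator wells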
MsrA inh – bovine MsrA inhibition; purified bovine MsrA, absorbance read-out; AID 651718; 0.75% of 360,000 active; inhibition, % at 15.5 µM; in the data active = inhibition above about 4.5%;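 also: 0% = vehicle wells with enzyme and 100% = reference inhibitor wells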
MsrA act – bovine methionine sulfoxide reductase A activation; 0.3% of 360,000 active; purified bovine MsrA, absorbance read-out; activation, % at 10.6 µM; AID 602163; in the data active = activation above about 7.5%;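 also: 0% = vehicle and 100% = reference activator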
KLK7 act conf – confirmation of human kallikrein-7 zymogen activators; 68% of 3,200 active; shares compounds with proKLK7 act; activation, % at 7 µM; purified proKLK7, EDANS-DABCYL substrate fluorescence; scaled: vehicle 0, mature enzyme 100; AID 686949;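 active = activation, as change over the incubation, above the mean of all tested compounds plus 3 SD, cut at about 13% in these data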
EDANS interfere – counter-screen for kallikrein-7 activators: EDANS-DABCYL optical interference. activation, % at 7 µM. 80% of 3,200 active. AID 686952. EDANS-DABCYL substrate fluorescence interference, no enzyme, 4 h; solvent 0%, active enzyme control 100%. shares compounds with proKLK7 act;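 active = activation above the all-compound mean plus 3 SD, ignoring values outside control-based bounds, cut at about 4.8% in these data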;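 also: value is the 4 h activation minus the activation read at time zero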
EDANS interf – counter-screen for kallikrein-7 activators: EDANS-DABCYL interference, dose response. EDANS-DABCYL peptide fluorescence interference, no enzyme. AID 720493. EC50, µM. shares compounds with proKLK7 act. 20% of 250 active;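 active = compounds that raise the fluorescence signal in this interference counterscreen, with EC50 at or below 10 µM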;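 also: intact quenched peptide substrate alone read at 355 nm excitation and 520 nm emission; signal is fluorescence gain from T0 to T4 after four hours at room temperature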
Starred values were filed as active, the others as inactive; i = inactive; x = not tested or not shown. Sampled rows, rich in hits. Any-hit rate of the full collection: about 2.8%.

SMILES	proKLK7 act	SMARCA2 activ	MsrA inh	MsrA act	KLK7 act conf	EDANS interfere	others
CN1CCN(C(=O)c2cccc3c(-c4ccc(F)c(F)c4)coc23)CC1	x	x	x	2	x	x
Cc1c(Cl)c(=O)oc2cc(OCC(=O)N3CCCC(C)C3)ccc12 (stereo not given)	45*	2	2	-5	70*	69*
COC(CNC(=O)c1coc2nc3ccccc3nc12)OC	47*	-3	3	-3	282*	269*
O=[N+]([O-])c1ccc(Br)c(CN2CCN(c3ncc(Cc4ccccc4)cn3)CC2)c1	-1	-4	0	x	x	x
CC1(C(=O)NS(=O)(=O)c2ccccc2Cl)CCN1C(=O)c1ccco1 (stereo not given)	1	0	3	-2	x	x
CCOc1cc2c(C#N)c(N3CCNCC3)nc(N)c2c(N)n1	69*	2	1	-3	67*	64*
COC(=O)c1ccc(C(=O)OC)c(NS(C)(=O)=O)c1	28*	0	0	-3	21*	21*
Cc1ccc(C(=O)Nc2nnc(COCCO)s2)cc1	-1	2	0	-4	x	x
COCCCN1C(=O)C(CC(=O)NC2CCCCC2)CC(C(=O)N2CCCCCC2)=C1C (stereo not given)	83*	-4	-1	0	0	-1
CCOC(=O)c1c(NC(=O)COC(=O)c2nccnc2N)sc(C(=O)N(C)C)c1C	43*	-2	1	-4	42*	46*
NC1=Nc2cccc3cccc1c23	53*	-2	3	-2	25*	27*
N#Cc1ccc(NC(=S)NC(=O)C2CC2)cc1	0	-3	1	-3	x	x
Brc1ccc(CN2CCN(c3ncc(Cc4ccccc4)cn3)CC2)cc1	1	-6	2	x	x	x
CCOC(=O)c1ccc(Cl)c(NC(=O)c2ccc(-c3ccccc3)cc2)c1	1	0	1	-6	x	x
N#Cc1c(Nc2ccccc2)c(/C=N/N=C/c2ccccc2)c[nH]c1=O	0	4	0	-2	x	x
O=C(CC1CCCC1)N[C@H](C(=O)N1CCC[C@H]1C(=O)NC1CCCC1)C1CCCCC1	0	-3	0	x	x	x
CC1=C(C(=O)N(C(C)C)C(C)C)CC(CC(=O)NC(c2ccccc2)c2ccccc2)C(=O)N1Cc1ccc(C(C)(C)C)cc1 (stereo not given)	0	-4	1	-1	x	x
CCC(CC)CC1CN2CCc3cc(OC)c(OC)cc3C2CC1(O)CC (stereo not given)	30*	-6	2	0	20*	17*	EDANS interf=>70
Cc1nc(-c2ccccc2)nc2sc(C(=O)c3ccc(F)cc3)c(N)c12	0	-3	1	0	x	x
CCC(C)C(NS(=O)(=O)c1ccc(C)cc1)C(=O)Oc1ccc2c3c(c(=O)oc2c1)CCC3 (stereo not given)	21*	-2	0	-3	43*	37*	EDANS interf=>70
Nc1[nH]c(C(=O)c2ccc(Br)cc2)c(-c2ccc(F)cc2)c1C(=O)NCCc1c[nH]c2ccccc12	-1	3	2	x	x	x
Cc1c(CCC(=O)NCCCN2CCCC2=O)c(=O)oc2cc(O)ccc12	73*	2	3	-3	65*	84*
Clc1ccc(-c2cnc3cccnn23)cc1	32*	0	0	-4	37*	22*	EDANS interf=>70
O=S(=O)(Nc1cccc(-c2cn3cccnc3n2)c1)c1ccc(F)cc1	58*	2	2	-6	14*	14*
O=c1nc(-c2ccccc2Cl)c2cc(F)ccc2[nH]1	19*	-2	2	-5	31*	26*	EDANS interf=i
SMILES	proKLK7 act	SMARCA2 activ	MsrA inh	MsrA act	KLK7 act conf	EDANS interfere	others
O=C(O)c1ccccc1/C=N/NC(=O)c1cc(-c2ccco2)nc2ccccc12	15*	-4	3	-2	29*	31*
Cc1cc(C)c2cc3c(ccn3C3OC[C@H](O)[C@H](O)[C@H]3O)cc2n1 (stereo not given in full)	23*	0	0	-5	48*	47*
O=C(c1cc(-c2ccco2)nc2ccccc12)N1CCCC(C(F)(F)F)C1 (stereo not given)	48*	-3	3	3	66*	67*
Cc1cc(=O)oc2c3c(cc(OCC(=O)NCCN4CCOCC4)c12)OC(C)(C)CC3	34*	-2	2	-2	57*	70*
O=C(CNc1cccc2ccccc12)N/N=C/c1ccc(C(=O)O)cc1	1	-1	1	-5	x	x
Cn1c(SC/C=C/c2ccccc2)nnc1-c1cccnc1	-1	-6	x	x	x	x
CCN1C(=O)c2cccc3c(S(=O)(=O)NCCCN4CCOCC4)ccc1c23	51*	0	0	-4	44*	43*
c1ccc2c(c1)NC1(CCCCCC1)n1c-2nc2ccccc21	52*	7	2	-13	3	3
O=C(Nc1ccc(Cl)c(C(F)(F)F)c1)C1Cc2c(-c3ccc4c(c3)OCO4)ccnc2O1 (stereo not given)	-1	-1	0	4	x	x
COC(=O)c1cc(-c2ccc(C(C)(C)C)cc2)c(=O)n2c1CCC2	0	-1	x	x	x	x
CCN1CCN(C(=O)c2cc(-c3ccc(Cl)s3)nc3ccccc23)CC1	-30	-1	2	-4	x	x
COc1ccc(C(=O)CC2OC(=O)c3c2ccc(OC)c3OC)cc1 (stereo not given)	55*	1	1	-11	59*	79*
CCN(CC)Cc1c(O)ccc2c(=O)c(-c3ccc(Cl)cc3)coc12	29*	2	3	-10	33*	31*
Cc1ccc(S(=O)(=O)N2CCCCC2)cc1NC(=O)COC(=O)C1(C)CC1(Cl)Cl (stereo not given)	0	1	0	-4	x	x
Cc1cccc(CN2CCc3c([nH]c4ccccc34)C2C(C)(C)C)n1 (stereo not given)	13*	-3	-1	-1	7	12*
OC[C@@H]1CN(CCN2CCOCC2)C[C@H](n2cnc3c(N4CCCC4)ncnc32)O1	0	-3	0	-6	x	x
Cn1cc([N+](=O)[O-])c(C(=O)N/N=C/c2ccccc2)n1	-1	-2	1	0	x	x
Cn1c(C(=O)N2CCc3ccccc3C2)cc2c(=O)n3ccccc3nc21	16*	3	1	-10	-33	-26
O=c1c2c(-c3cccs3)csc2ncn1-n1cccc1	0	-2	1	-2	x	x
C[C@H]1C2CC(OC(=O)NCc3ccccc3)C(C2)[C@H]2CCCCN21 (stereo not given in full)	0	-2	x	x	x	x
